Values joined by “and” are separate entries in the source; they are usually repeats but may differ in a detail not shown here. Identical values can stand only once. In all, about 350,000 compounds went through this assay and about 1,600 (0.46%) were called active.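 The calls were made as follows: active = every replicate reaching a set inhibition limit, whatever the replicate mean (cut at about 25% in these data); inconclusive = mean inhibition reaches that limit but some replicates miss it; inactive = the rest.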 Many of the other results were omitted from the sample, so actives are more common in it than they were.

A word on the inhibition: it is the change of the read-out against control, counted positive when it falls.

Sequence of Protein AF-9 (Homo sapiens) (P42568 whole entry, looked up): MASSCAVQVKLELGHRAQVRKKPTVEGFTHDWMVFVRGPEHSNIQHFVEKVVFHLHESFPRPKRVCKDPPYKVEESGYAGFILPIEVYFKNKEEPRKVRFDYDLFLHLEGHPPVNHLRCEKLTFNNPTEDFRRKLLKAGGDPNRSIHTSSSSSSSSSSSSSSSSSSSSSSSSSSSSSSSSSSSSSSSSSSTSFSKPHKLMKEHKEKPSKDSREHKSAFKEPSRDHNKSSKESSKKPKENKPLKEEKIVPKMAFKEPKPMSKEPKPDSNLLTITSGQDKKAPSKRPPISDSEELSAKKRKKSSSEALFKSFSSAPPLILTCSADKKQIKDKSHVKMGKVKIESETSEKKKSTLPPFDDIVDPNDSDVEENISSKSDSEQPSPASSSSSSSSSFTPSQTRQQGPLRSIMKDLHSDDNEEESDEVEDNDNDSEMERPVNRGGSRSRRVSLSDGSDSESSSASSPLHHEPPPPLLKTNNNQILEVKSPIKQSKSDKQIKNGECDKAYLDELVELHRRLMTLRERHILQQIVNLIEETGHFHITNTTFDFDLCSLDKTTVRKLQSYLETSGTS

The test concerns the target Protein AF-9 (Homo sapiens) (UniProt P42568). Kind of test: MLL-AF4/AF9 protein interaction blockers – biochemical, AlphaScreen, biotin-AF4 peptide, FLAG-AF9, single point, primary screen (AID 651704).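 Also: 0% = plate neutral control median and 100% = total signal loss.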 The following applies: biotin-AF4 peptide binding to FLAG-AF9, at 10 µM, active compounds read high. (Alpha assays give light when donor and acceptor beads are brought close together.)
`Cc1ccc(S(=O)(=O)N2C[C@H](O)COC[C@@H]3O[C@@H](CC(=O)NCC4CCCCC4)CC[C@H]32)cc1`: the inhibition is 27% (active).
Consider `Cn1cnc(S(=O)(=O)N2C[C@H](O)COC[C@@H]3O[C@H](CC(=O)NC4CCCC4)CC[C@H]32)c1`, for which the inhibition was -0.241% (inactive).
For `COc1ccc(N2CCC(CNC(=S)Nc3c(C)cccc3C)C2)cc1` (stereo not drawn), the inhibition is 18.6% (inactive).
With `O=[N+]([O-])c1ccccc1NCc1ccccc1Cl`, the inhibition was -5.33% (inactive).
Next, `CSC(=S)N/N=C/c1c[nH]c2ccccc12`: 33.1% (active); `Cc1ccc(S(=O)(=O)Nc2ccc3c(c2)C(=O)N([C@H](C)CO)C[C@@H](C)[C@@H](CN(C)C(=O)CCC(F)(F)F)OCCCC[C@@H](C)O3)cc1`: -0.265% (inactive).
Next, `COCC(=O)Nc1ccc2c(c1)OC[C@@H](C)N(Cc1cocn1)C[C@@H](C)[C@@H](OC)CN(C)C2=O`: -2.07% (inactive).
Next, `O=C(C[C@H]1CC[C@H]2[C@@H](COC[C@H](O)CN2C(=O)Nc2ccc(Cl)cc2)O1)NCC1CC1`: 2.2% (inactive); `CC(=O)c1cccc(-c2cnc3c(NC=O)cc(-c4cccc(C(=O)N(C)C)c4)cn23)c1`: -1.2% (inactive); `COc1cccc2c1C(=O)c1c(O)c3c(c(O)c1C2=O)CC(O)(C(C)=NNC(=O)c1ccc(Cl)c(Cl)c1)CC3OC1CC(N)C(O)C(C)O1` (stereo not drawn): 33.8% (active).
Consider `O=C(CN(c1ccccc1)S(=O)(=O)c1ccc(Cl)cc1)Nc1ccccc1C(=O)N1CCCC1`, for which the inhibition is 0.298% (inactive).
Turning to `COc1ccc2c3c(n(C)c2c1)[C@@H](CO)N(Cc1ccccc1)CC31CN(C(=O)C2CC2)C1`, the inhibition was 2.25% (inactive).
Take `O=C(c1cccc(F)c1)N1CC[C@@H]2[C@H](CO)Nc3ccc(C#Cc4ccccc4)cc3[C@@H]21`: the inhibition was -0.355% (inactive).
Next, `C[C@@H]1CCCCO[C@H](CN(C)Cc2ccc(C(F)(F)F)cc2)[C@H](C)CN([C@@H](C)CO)C(=O)c2cc(N(C)C)ccc2O1`: 29.4% (active); `Cn1cnc(CCNC(=O)C[C@H]2CC[C@H]3[C@@H](COC[C@@H](O)CN3C(=O)Nc3ccc(C(F)(F)F)cc3)O2)c1`: 4.5% (inactive); `CN(C)c1ccc(C2N(C)C(=O)c3ccccc3N2C)cc1` (stereo not drawn): 2.23% (inactive).
Next, `O=C(NCCc1cccc(F)c1)C1CCCN(c2nc3ccccc3s2)C1` (stereo not drawn): 39.3% (active).
Turning to `CO[C@@H]1CN(C)C(=O)c2cc(NS(=O)(=O)c3ccccc3C)ccc2OC[C@@H](C)N(S(C)(=O)=O)C[C@@H]1C`, the inhibition was -4% (inactive).
As to `CCNC(=O)C[C@H]1CC[C@@H](NC(=O)C2CCOCC2)[C@@H](CO)O1`, the inhibition is 1.25% (inactive).
Consider `CN(C)C(=O)c1cccc(-c2ccc3c(c2)[C@H]2[C@H](CCN2S(=O)(=O)c2cn(C)cn2)[C@@H](CO)N3)c1`, for which the inhibition is -3.61% (inactive).
Next, `COc1ccc2c3c(n(C)c2c1)[C@H](CO)N(C(C)=O)CC31CN(C(=O)c2cnccn2)C1`: -3.28% (inactive).
For the molecule `Cc1cccc(-c2ccc([C@@H]3[C@H]4CN(C(=O)c5ccccc5)CC(=O)N4[C@H]3CO)cc2)c1`, the inhibition is 2.35% (inactive).
As for `COc1ccc(C(=O)COC(=O)c2ccc([N+](=O)[O-])s2)cc1OC`, the inhibition was -0.958% (inactive).
Next, `CN(C)CC(=O)N1[C@H](C#N)[C@H](c2ccccc2-c2cccc(C(=O)N(C)C)c2)[C@@H]1CO`: -2.16% (inactive); `C[C@@H]1CN([C@H](C)CO)C(=O)c2c(c3ccccc3n2C)-c2ccccc2CO[C@H]1CN(C)Cc1ccc(F)cc1`: -2.73% (inactive).
As to `COc1ccccc1C#Cc1ccc([C@@H]2[C@H](CO)N3CCCCN(C(=O)C4CCCC4)C[C@@H]23)cc1`, the inhibition is 6.51% (inactive).
As for `O=C([C@@H]1[C@@H](CO)[C@@H]2Cn3c(ccc(-c4ccccc4F)c3=O)[C@H]1N2C(=O)C1CCC1)N1CCCCC1`, the inhibition is -3.29% (inactive).
Next, `O=C(NCCNc1ccccc1[N+](=O)[O-])c1ccccc1F`: 0.524% (inactive).
Next, `COc1ccc2[nH]c3c(C)c4cc[n+](C)cc4c(C)c3c2c1`: 57.7% (active); `COc1ccc2c3c(n(C)c2c1)[C@@H](CO)N(C(C)=O)CC31CCN(Cc2nccs2)CC1`: 3.54% (inactive).
Next, `COc1ccccc1NC(=O)Nc1ccc2c(c1)OC[C@H](C)NC[C@H](C)[C@@H](OC)CN(C)C2=O`: 1.19% (inactive); `O=C(CC1CC1)Nc1ccc2c(c1)[C@@H]1C[C@@H](CC(=O)NC3CCCCC3)O[C@H](CO)[C@@H]1O2`: 0.025% (inactive).
As for `COC(=O)[C@H]1[C@H]2C[C@H]3c4[nH]c5ccccc5c4CCN3C[C@@H]2CC[C@@H]1O`, the inhibition was 10.9% (inactive) and 1.82% (inactive).
`Oc1c(CN2CCCC2)cc(COCc2ccccc2)c2cccnc12`: the inhibition is 6.56% (inactive).
Regarding `CC(C)CC(CO)N1CCN(C(=O)c2ccc(Cl)cc2Cl)CCC1=O` (stereo not drawn), the inhibition was 38.9% (active).
Regarding `CC(C)C#Cc1ccc([C@H]2[C@@H](CO)N3C(=O)CN(C(=O)Cc4ccccc4)C[C@H]23)cc1`, the inhibition is -0.595% (inactive).
Next, `COc1ccc(C#Cc2ccc([C@@H]3[C@@H](CO)N4C(=O)CN(C(=O)c5ccc(F)cc5)C[C@@H]34)cc2)cc1`: -3.35% (inactive).
Next, `C[C@@H]1CCCCO[C@@H](CN(C)Cc2ccncc2)[C@H](C)CN([C@H](C)CO)C(=O)c2cc(N(C)C)ccc2O1`: 1.48% (inactive); `COc1ccc2c3c(n(C)c2c1)[C@H](CO)N(Cc1cccnc1)CC31CCN(Cc2cccnc2)CC1`: 13.7% (inactive).
Turning to `O=C(NCCCN1CCOCC1)c1ccc([N+](=O)[O-])cc1[N+](=O)[O-]`, the inhibition was -2.14% (inactive).
Take `C=CCOC(=O)[C@H]1[C@@H]2C(=O)O[C@@H](c3ccccc3)[C@@H](c3ccccc3)N2[C@@H](c2ccc(OCCOC(=O)[C@H]3C[C@H]4C(=O)NCC(=O)N4[C@H]3c3ccc(O)cc3)cc2)[C@]12C(=O)Nc1ccccc12`: the inhibition was 0.736% (inactive).
For the molecule `N#C[C@@H]1[C@@H](c2ccccc2C2=CCCC2)[C@H](CO)N1C(=O)NC1CCCC1`, the inhibition was 2.11% (inactive).
Regarding `O=C(NC1CCCCC1)N1CC2(C1)[C@@H](c1ccccc1)[C@@H](CO)N2CC1CCOCC1`, the inhibition was -1.54% (inactive).
In the case of `Cc1ccccc1S(=O)(=O)N1CC(=O)N2[C@H](CO)[C@@H](c3ccc(C#Cc4ccccc4)cc3)[C@H]2C1`, the inhibition is -0.846% (inactive).
Next, `C[C@@H]1CN([C@@H](C)CO)C(=O)c2c(c3ccccc3n2C)-c2ccccc2CO[C@@H]1CN(C)Cc1cccc(C(=O)O)c1`: -2.44% (inactive).
For the molecule `O=C(C1CCCCC1)N1CC(=O)N2[C@H](CO)[C@@H](c3ccc(C#Cc4cccc(F)c4)cc3)[C@@H]2C1`, the inhibition was -3.43% (inactive).
`COc1ccc(-c2ccc3[nH]c4c(c3c2)CCN2C[C@H]3[C@H](C)ON(C)[C@H]3C[C@@H]42)cc1`: the inhibition is 27.4% (active).
Next, `CCOc1cc(N2CCOCC2)c(OCC)cc1NC(=O)COc1cccc(Cl)c1`: 3.04% (inactive).
As to `Cc1ccc(Nc2cc(C)nc3c(C)ccc([N+](=O)[O-])c23)cc1`, the inhibition was 33.4% (active).
Turning to `CN(Cc1ccccc1F)c1cc2c(c3c1ccn3C)C1CCC2O1` (stereo not drawn), the inhibition was 28.6% (active).
In the case of `Cc1ccc(S(=O)(=O)N2CCCCC2)cc1NC(=O)c1cccnc1`, the inhibition was 2.47% (inactive).
Next, `CCS(=O)(=O)N1CCC(N2CCN(c3ccccc3)CC2)CC1`: -4.72% (inactive); `Cc1noc(C)c1NC(=O)N(C)C[C@H]1Oc2ccc(N(C)C)cc2CC(=O)N([C@H](C)CO)C[C@H]1C`: -0.871% (inactive).
Next, `CCN(CC)CCOc1ccc2c(c1)C(=NNC(=O)c1ccccn1)c1cc(OCCN(CC)CC)ccc1-2`: 56.9% (active); `CCOC(=O)c1[nH]ncc1CN1CCCC(C(=O)c2ccc(OC)cc2C)C1` (stereo not drawn): -1.02% (inactive).
With `COc1ccccc1NC(=O)Nc1nnc(Cc2ccc(F)cc2)s1`, the inhibition is 3.41% (inactive).
Next, `CC=Cc1ccc2n(c1=O)C[C@H]1[C@H](CO)[C@@H](C(=O)NC3CCCC3)[C@@H]2N1C(=O)c1cnccn1` (mixture of isomers): -3.71% (inactive); `CCNC(=O)C[C@@H]1CC[C@@H]2[C@H](COC[C@H](O)CN2S(=O)(=O)c2ccc(Oc3ccccc3)cc2)O1`: -1.5% (inactive).
With `COc1ccc(NS(=O)(=O)c2cc3c(cc2C)N(C(C)=O)CCO3)cc1`, the inhibition was 52.8% (active).
Turning to `COc1ccc2c3c([nH]c2c1)[C@@H](CO)N(Cc1cccc(F)c1)CC31CN(CC2CC2)C1`, the inhibition is 23.8% (inactive).
Next, `COc1cccc(CNC(=O)CN2C(=O)NC(Cc3ccccc3)(c3ccccc3)C2=O)c1` (stereo not drawn): -3.3% (inactive).
On to `CCCNC(=O)N1CCC2(CC1)CN(Cc1ccccc1)[C@H](CO)c1[nH]c3cc(OC)ccc3c12`, for which the inhibition is 1.99% (inactive).
With `O=C(c1ccc(F)cc1)N1CCC(n2nnc3ccccc32)CC1`, the inhibition is -0.54% (inactive).
Take `CCC(=O)Nc1ccc2c(c1)C(=O)N(C)[C@@H]1CC[C@@H](CC(=O)NCCN3CCCCC3)O[C@@H]1CO2`: the inhibition was 0.544% (inactive).
For the molecule `CN(C)C(CNC(=O)c1ccc(OCc2cn3ccccc3n2)cc1)c1ccco1` (stereo not drawn), the inhibition was 0.31% (inactive).
For `C[C@H](CO)N1C[C@H](C)[C@@H](CN(C)Cc2ccc3c(c2)OCO3)OCCCC[C@H](C)Oc2ccc(NC(=O)Nc3ccc(C(F)(F)F)cc3)cc2C1=O`, the inhibition is 4.81% (inactive).
Next, `O=C(Cc1cccnc1)N1CC(=O)N2[C@@H](CO)[C@@H](c3ccc(C#CC4CCCC4)cc3)[C@@H]2C1`: 0.34% (inactive); `O=C(Nc1c[nH]c(=O)[nH]c1=O)OCc1ccccc1`: 2.62% (inactive).
For `COc1cc2c(cc1NC(=O)COC(=O)/C=C/c1ccccc1)oc1ccccc12`, the inhibition was 30.3% (active).
Regarding `CCOc1cc(N2CCOCC2)c(OCC)cc1NC(=O)C1=NN(c2cccc(C)c2)C(=O)CC1`, the inhibition is 31.5% (active).
Take `CC(O)c1ccc(OCCN(C)c2ccccn2)cc1` (stereo not drawn): the inhibition is -3.42% (inactive).
Take `Oc1c(CN2CCN(c3ccc(F)cc3)CC2)cc(Cl)c2cccnc12`: the inhibition is 41.3% (active).
As for `O=C([C@H]1N[C@H]2c3ccc(-c4ccccc4)c(=O)n3C[C@H]2[C@@H]1CO)N1CCOCC1`, the inhibition was -1.96% (inactive).

The record behind these values is PubChem BioAssay AID651704 (Broad Institute, 2012).
